Screens as filed in PubChem BioAssay.
697 NFkB inh: inhibitors of the PMA/ionomycin-induced NF-kB reporter in 697 B cells | 697 B-cell NF-kB luciferase reporter, 16 h | inhibition, % at 4 µM | 0.33% of 330,000 active; in the data active = inhibition above about 35%
Jurkat NFkB inh: lowers PMA/ionomycin-induced NF-kB signal in Jurkat cells; 0.53% of 330,000 active; PMA/ionomycin-induced NF-kB luciferase reporter, luminescence; inhibition, % at 4 µM; in the data active = inhibition above about 50%
Mdm2 MdmX PPI: inhibitors of human Mdm2/MdmX interaction; SaOS-2 split-luciferase Mdm2/MdmX complementation, luminescence; AID 485346; inhibition, % at 8 µM; 3% of 330,000 active;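 active = inhibition of at least 50% at 8 µM in the primary screen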
Beta apoptosis: beta cell apoptosis inhibition. INS-1E cytokine-induced death, ATP luminescence, 48 h; percent of positive-control rescue, neutral wells zero. protection from apoptosis, % (concentration not given with the values). 0.8% of 300,000 active;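 active = Every replicate reaches about 75%, or at least half do and their mean reaches it too, limit read from the data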;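 note: higher means more ATP so stronger rescue from cytokine killing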
NTR1 agonist: agonists of human neurotensin receptor NTR1; NTR1-U2OS beta-arrestin-GFP spot imaging, agonist mode; activation, % at 20 µM; P30989; 0.17% of 330,000 active;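 active = activation at or above 40% of the spot to cytoplasm intensity ratio, with at least 20 cells analyzed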
Target sequence (P30989 whole entry, looked up): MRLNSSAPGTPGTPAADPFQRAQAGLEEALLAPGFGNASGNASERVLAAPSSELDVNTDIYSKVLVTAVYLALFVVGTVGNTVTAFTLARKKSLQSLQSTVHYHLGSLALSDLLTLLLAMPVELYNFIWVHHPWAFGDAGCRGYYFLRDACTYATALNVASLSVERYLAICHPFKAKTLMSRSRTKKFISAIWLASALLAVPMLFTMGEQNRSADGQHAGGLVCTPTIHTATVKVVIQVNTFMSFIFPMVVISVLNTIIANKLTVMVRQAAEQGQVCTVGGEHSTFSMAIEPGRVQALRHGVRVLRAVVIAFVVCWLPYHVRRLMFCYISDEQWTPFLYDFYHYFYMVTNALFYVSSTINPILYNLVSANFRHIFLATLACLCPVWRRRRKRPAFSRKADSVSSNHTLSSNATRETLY
Bfl-1 A1 inh: inhibitors of the anti-apoptotic protein A1, read as caspase activation. MEF A1-2A-BIM cells, Caspase-Glo 3/7 luminescence, 3 h; percent of clofoctol response, vehicle zero. caspase activation, % (test concentration not listed). 0.066% of 330,000 active. AID 2462;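 active = over half of replicate activation scores above 10%, or exactly half above 10 with the replicate mean above 10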
Mdm2 MdmX conf: confirmation of human Mdm2/MdmX interaction inhibitors; shares compounds with Mdm2 MdmX PPI; Mdm2-MdmX binding, luminescent assay; inhibition, % at 8 µM; 55% of 10,000 active; AID 489028; in the data active = inhibition above about 40%
Full FLuc ctr: full-length luciferase inhibition in Mdm2/MdmX counter-screen | SaOS-2 full-length luciferase counterscreen, luminescence | inhibition, % at 8 µM | AID 504607 | 77% of 6,200 active | shares compounds with Mdm2 MdmX PPI;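 active = mean inhibition at 8 µM reaching about 37%, which flags the compound as non-specific, limit read from the data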;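 note: p53-null SaOS-2 cells with luciferase driven by a doxycycline-inducible promoter; compound on cells about two nights before reading with doxycycline added after day one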
Large screens that a line does not name were inactive (follow-up assays come after a bar, where shown). In the library only some 3.8% were active in any assay of this set; here they are far more common.

O=C(O)c1ccccc1OC(C(=O)Nc1cc(Cl)cc(Cl)c1)c1ccccc1 (centres undefined)	Mdm2 MdmX PPI 76.5 | Mdm2 MdmX conf inactive
COc1cccc(CN(C)C(=O)CCN=C2NS(=O)(=O)c3ccccc32)c1OC	none
Cc1ccc(-c2cc(C(F)F)n3ncc(C(=O)Nc4ccc(S(=O)(=O)Nc5ccccc5C)cc4)c3n2)cc1	Mdm2 MdmX PPI 53.9 | Mdm2 MdmX conf inactive
CCc1ccc(Nc2n[n+](-c3ccccc3)c(/C=C/c3ccccc3)s2)cc1	Mdm2 MdmX PPI 52.2, Bfl-1 A1 inh inconclusive | Mdm2 MdmX conf inactive
c1ccc(CN2CCN(c3ncnc4c3[nH]c3ccccc34)CC2)cc1	none
O=C(CSc1nc(-c2cccs2)nc2ccccc12)NC1CCS(=O)(=O)C1 (centres undefined)	Mdm2 MdmX PPI 61 | Mdm2 MdmX conf inactive
O=C(Nc1ncc([N+](=O)[O-])s1)c1ccc2c(c1)OCO2	Mdm2 MdmX PPI 74.9 | Mdm2 MdmX conf 68.8 | Full FLuc ctr 64.1
CCCn1c(NC(=O)c2ccc(Cl)c(S(=O)(=O)N3CCCC3)c2)nc2ccccc21	Mdm2 MdmX PPI 81 (no result: Beta apoptosis) | Mdm2 MdmX conf 69 | Full FLuc ctr 43
CCOc1cc(Br)cc(/C=N/NC(=O)c2cccnc2)c1O	none
OCCCNc1ncnc2scc(-c3ccc(Cl)cc3)c12	Mdm2 MdmX PPI 71 | Mdm2 MdmX conf 60 | Full FLuc ctr inactive
Cc1nc(N2CCc3ccccc3C2)[nH]c(=O)c1Cc1ccccc1	none
Nc1c(N(C(=O)Nc2ccc(Cl)c(Cl)c2)C2CCCC2)c(=O)[nH]c(=O)n1Cc1ccccc1	Mdm2 MdmX PPI 78 | Mdm2 MdmX conf inactive
COc1ccc(C(C)=O)cc1CSc1nnc(-c2ccncc2)n1C	none
COc1ccc(-c2cn[nH]c2-c2ccc(OCc3ccccc3)cc2O)cc1OC	Mdm2 MdmX PPI 53 | Mdm2 MdmX conf 55 | Full FLuc ctr 43
Cc1cc(NC(=O)C(C)SCC(=O)Nc2ccccc2C(C)(C)C)no1 (centres undefined)	none
COc1cccc(/C=N/NC(=O)CSCC(=O)Nc2ccccc2)c1O	Mdm2 MdmX PPI 52 | Mdm2 MdmX conf 49 | Full FLuc ctr 51
CC(C(=O)NCc1ccc(F)cc1)n1ccc2cc(S(=O)(=O)N3CCCC3)ccc21 (centres undefined)	none
Cc1ccc(C(=O)c2cnc3cc4c(cc3c2S(=O)(=O)c2ccccc2)OCCO4)cc1	Mdm2 MdmX PPI 61 (no result: Beta apoptosis) | Mdm2 MdmX conf 42 | Full FLuc ctr 52
CN(C)CCNC(=O)C(=O)Nc1cc2c3c(c1)CCN3C(=O)CC2	none
Cc1ccc(S(=O)(=O)NC(=O)c2ccccc2C)cc1	none
COC(=O)[C@]1(CC(C)C)N[C@H](c2ccc(-c3ccc(Cl)c(Cl)c3)cc2)[C@@H]2C(=O)N(C)C(=O)[C@@H]21	Mdm2 MdmX PPI 57 | Mdm2 MdmX conf inactive
O=C(CN1CCN(c2ccc(O)cc2)CC1)Nc1ccc2c(c1)OCCCO2	none
Cc1cccc(CS(=O)(=O)c2ncc(Cl)c(C(=O)Nc3c(C)cccc3C)n2)c1	Mdm2 MdmX PPI 94.0 (no result: Beta apoptosis, Bfl-1 A1 inh) | Mdm2 MdmX conf 85.7 | Full FLuc ctr 50.9
COc1ccc(N2CCN(C(=O)COc3ccc4c(C)c(C)c(=O)oc4c3C)CC2)cc1	Mdm2 MdmX PPI 53.3 | Mdm2 MdmX conf inactive
Cc1nc2ccccc2n1Cc1ccccc1	none
COc1ccccc1-c1sc2cc3c(cc2c1-c1ccc(OCCN2CCCCC2)cc1)OCO3	Mdm2 MdmX PPI 98 | Mdm2 MdmX conf 42 | Full FLuc ctr 39
O=C(Nc1ccc(N2CCOCC2)cc1)c1ccncc1	none
O=C1N/C(=C/c2ccc(N3CCOCC3)o2)C(=O)N1c1ccccc1	none (no result: 697 NFkB inh, Jurkat NFkB inh, Mdm2 MdmX PPI, NTR1 agonist)
CC(C)c1ccc(C2CC(=O)c3cnc(NC(=O)c4ccco4)nc3C2)cc1 (centres undefined)	none
O=S(=O)(NC(=NC1CCCCC1)c1ccccc1F)c1ccccc1	none (no result: Beta apoptosis)
CN1CCN(c2nc(-c3ccco3)cc(C(F)(F)F)n2)CC1	none
N/C(=N\OC(=O)Oc1ccccc1)c1cccc([N+](=O)[O-])c1	none
COC(=O)C(CC(=O)c1ccc(Br)cc1)n1ccnc1 (centres undefined)	Mdm2 MdmX PPI 98.5 (no result: Beta apoptosis, Bfl-1 A1 inh) | Mdm2 MdmX conf inactive
Cc1cc(/C=c2/sc3nc4ccccc4n3c2=O)c(C)n1-c1ccccn1	Mdm2 MdmX PPI 68.6 | Mdm2 MdmX conf 94.3 | Full FLuc ctr inactive
CN1CCN(S(=O)(=O)c2ccc(Sc3nnnn3-c3ccccc3)c([N+](=O)[O-])c2)CC1	Mdm2 MdmX PPI 88.0 (no result: Beta apoptosis) | Mdm2 MdmX conf 77.3 | Full FLuc ctr 56.1
COc1cccc(OC)c1C(=O)Nc1cc(C)nn1-c1nc2ccccc2[nH]1	Mdm2 MdmX PPI 77 | Mdm2 MdmX conf 54 | Full FLuc ctr 63
COc1ccc(C(=O)NCC(c2cccs2)N2CCc3ccccc32)c(OC)c1 (centres undefined)	none
Cc1ccc(-n2c(-c3ccccc3)cc(/C=N/NC(=O)CC#N)c2-c2ccccc2)cc1	Mdm2 MdmX PPI 55, Beta apoptosis 123 | Mdm2 MdmX conf inactive
Cc1ccccc1CN1[C@@H](CC2CCCCC2)COCCS1(=O)=O	none
O=C1c2cccnc2C(=O)N1Cc1ccc(S(=O)(=O)N2CCN(c3ccccc3)CC2)cc1	none
Cc1nnc(NC(=O)c2oc3ccccc3c2C)s1	none
O=C(CSc1ccc(-c2ccc3c(c2)OCO3)nn1)Nc1nccs1	Mdm2 MdmX PPI 89 | Mdm2 MdmX conf inactive
O=C(N/N=C1\CCCc2ccccc21)C(O)c1ccccc1 (centres undefined)	none
CCOC(=O)c1ccc(NC(=O)c2nc[nH]c2C(=O)NCC(=O)OC(C)(C)C)cc1	none
CC(=O)c1cccc(NC(=O)Nc2ccc3c(c2)N(C)C(=O)CS3)c1	Mdm2 MdmX PPI 51.2 | Mdm2 MdmX conf inactive
CCc1ccc(Nc2n[n+](-c3ccccc3)c(-c3c(Cl)cccc3Cl)s2)cc1	Mdm2 MdmX PPI 100.3, Beta apoptosis 107.6 | Mdm2 MdmX conf 96.5 | Full FLuc ctr 55.6
CCOC(=O)c1oc2ccc(Br)cc2c1COC(=O)C1=COCCO1	none
C[C@@H](NC(=O)c1[nH]cnc1C(=O)Nc1ccccc1)c1ccccc1	none
CC1CCN(S(=O)(=O)CCNC(=O)c2ccccc2)CC1	none
